AmpC inh no detg – blocks E. coli AmpC beta-lactamase in detergent-free assay. Potency, µM (series often up to 57.1 µM), for the others: at the top dose activity change, negative = inhibition, actives largely listed as inhibitors. AmpC nitrocefin hydrolysis, absorbance 480 nm, 0.0001% Triton. P00811. hit rate 0.52% among 330,000;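 note: plate controls were no compound for no effect and no enzyme for full effect; nearly all actives have a fitted effect of over 20% in size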
Target sequence (P00811 whole entry, looked up): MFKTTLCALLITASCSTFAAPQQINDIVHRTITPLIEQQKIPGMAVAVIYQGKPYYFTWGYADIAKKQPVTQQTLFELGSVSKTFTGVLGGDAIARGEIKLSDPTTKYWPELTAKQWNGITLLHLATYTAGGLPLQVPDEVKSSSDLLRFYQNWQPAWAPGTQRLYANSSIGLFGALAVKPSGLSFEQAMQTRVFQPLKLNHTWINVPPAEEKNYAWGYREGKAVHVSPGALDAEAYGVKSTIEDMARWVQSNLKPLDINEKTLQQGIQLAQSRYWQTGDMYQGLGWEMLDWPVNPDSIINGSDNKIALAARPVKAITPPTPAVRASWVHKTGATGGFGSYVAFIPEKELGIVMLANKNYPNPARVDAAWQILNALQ
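20 mM phosphate pH 7.0 + 0.01% (detergent screen) or 0.0001% Triton X-100; 5.3 nM AmpC reagent; cpd preinc 15 min RT; nitrocefin (800 uM stock) to start; A480 q20 s × 4 min; Activity was normalised to no-enzyme and no-compound control wells.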
AmpC detergent – AmpC beta-lactamase inhibition with detergent present; P00811; AmpC hydrolysis of nitrocefin, absorbance 480 nm, 0.01% Triton; Potency, µM (series often up to 114 µM), for the others: top-dose activity change, negative = inhibition, hits mostly inhibitors; hit rate 0.041% among 370,000; AID 485294;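 note: 0% = no-compound wells and -100% = no-enzyme wells; nearly all actives have a fitted effect of over 25% in size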
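AmpC (5.3 nM in the dispensed reagent) in 20 mM phosphate pH 7.0 with 0.01% (detergent screen) or 0.0001% Triton X-100 was preincubated with compounds for 15 min at room temperature. Nitrocefin was then added from an 800 uM solution, and hydrolysis was followed at 480 nm.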
Marburg entry inh – Marburg virus entry inhibition; Marburg virus pseudotyped entry inhibition, cell reporter; Potency, µM (doses to about 37.8 µM), for inactives: top-dose activity change, negative = inhibition, hits mostly inhibitors; hit rate 1.8% among 300,000; AID 540276; calls by dose curve; tested in HEK293 cells
AMA1 RON2 block – inhibitors of Plasmodium falciparum AMA1-RON2 interaction; AlphaScreen AMA1-biotinylated RON2 peptide binding; Potency, µM (doses to about 58.2 µM), for inactives: top-dose activity change, negative = inhibition, hits mostly inhibitors; hit rate 0.2% among 360,000; AID 720542;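 note: 0% = vehicle wells and -100% = peptide control; nearly all actives have a fitted effect of over 45% in size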
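AMA1 (3D7) with his tag at 25 nM final met compounds first, then biotinylated RON2 peptide at 25 nM; detection used donor plus acceptor beads, 10 µg/mL apiece, read by AlphaScreen after 30 min at room temperature.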
Lassa entry inh – blocks Lassa virus binding to or entry into cells; hit rate 1.2% among 300,000; AID 540256; Lassa virus pseudotype entry inhibition, cell reporter; Potency, µM (highest dose often 37.9 µM), inactives show top-dose activity change, negative = inhibition, hits mostly inhibitors; calls by dose curve; tested in HEK293 cells; note: nearly all actives have a fitted effect of over 50% in size
* marks the source's active call; other numbers are inactive results; u = inconclusive; x = no result given; ! = not confirmed by another sample; [ ] = another dose, or the depositor's remark. Most compounds without a hit are left out; they make up all but 2.3% or so of the library. Unless noted, calls come from the whole dose curve; as a rule, active = well fitted curve in the direction sought with a large enough effect; inconclusive = small, poorly fitted or top-dose-only effect, or another doubt; inactive = no such curve, though single readings can be large; an effect the other way counts as inactive or inconclusive. Unless noted, % is set by controls: 0 for no effect and ±100 for the full control effect; potency is the fitted concentration of half-maximal effect.

SMILES	AmpC inh no detg	AmpC detergent	Marburg entry inh	AMA1 RON2 block	Lassa entry inh
COc1ccc(OC[C@@H]2CC3[C@@H](c4ccc(Br)cc4)[C@H](C)CC[C@H]3C(=O)O2)cc1 (stereo not given in full)	x	x	-5%[14.2 µM]	x	x
CN(C)CCNc1nc2sc3c(c2c(=O)n1Cc1ccccc1)CCCCC3	29%	-7%	10µM*	1%	8%
O=S1(=O)NC(c2ccccc2)CC(CC2CCCCC2)O1 (stereo not given)	8.9µM*	-9%	x	1%	x
CC(=O)c1ccc(N2CCN(C(=O)c3nn(Cc4ccccc4)c(=O)c4ccccc34)CC2)cc1	71%	-4%	u	-3%	10µM*
O=C(Nc1ccc(S(=O)(=O)Nc2nccs2)cc1)c1nn(-c2ccccc2)ccc1=O	-38%	u	x	-7%	x
COc1ccc(OCC(O)CN(C2CCCCC2)C2CCCCC2)cc1 (stereo not given)	-31%	-1%	u	-11%	15µM*
COc1cc(C2C(C#N)=C(N)Oc3cc(N)ccc32)cc(OC)c1OC (stereo not given)	-24%	-2%	5.6µM*	-6%	u
O=C(CSc1nnc(-c2cccs2)n1-c1ccccc1)N1CCCc2ccccc21	-25%	0%	12µM*	0%	u
CCCCN(CC)S(=O)(=O)c1ccc(C(=O)Nc2nnc(-c3cccs3)o2)cc1	-23%	5%	8.9µM*	108%	u
CCCCCC(=O)N1C[C@@H](O)[C@H](n2cc(-c3ccc(F)cc3)nn2)C[C@H]1c1ccccc1	x	x	x	x	-7%[46.1 µM]
Clc1ccc(Cl)c(OCCCCN2CCNCC2)c1	12%	1%	11µM*	6%	u
COc1ccc(-c2csc(Nc3cccc(C)n3)n2)cc1	-25%	-8%	u	-6%	u
O=C1c2sc3nc4ccccc4n3c2C(=O)N1c1ccccc1Cl	-53%	u	-21%	32%	27%
CCOC(=O)/C(=N/Nc1ccc(C)cc1)S(=O)(=O)c1ccc(Cl)cc1	-8%	-2%	u	-6%	7%
Nc1ccccc1-[n+]1c(-c2ccccc2)cc(-c2ccccc2)cc1-c1ccccc1	17%	-6%	8.9µM*	1%	u
O=C(Nc1ccc2c(c1)N(C1CCCC1)C(=O)c1ccccc1S2)c1ccc(F)cc1	x	-1%	x	x	u
Cc1ccc(N(C(=O)Nc2ccccc2)C2=NCCC2)cc1	22%	2%	26%[46.1 µM]	0%	-11%[46.1 µM]
COc1ccc(-n2cnc3cc(C(=O)NCCC4=CCCCC4)ccc32)cc1	x	5%	x	x	u
O=C(/C=C/c1ccco1)Oc1cc(Br)cc(/C=N/NC(=O)c2ccccc2O)c1	-32%	-11%	u	10%	11µM*
CCOc1ccc([C@H]2C[C@H](c3ccccc3)Nc3nc(N)nn32)cc1	x	x	1%	x	x
COc1cc2c3c(n(C)c(=O)c2cc1OC)-c1cc2c(cc1C3=O)OCO2	x	x	0.56µM*	-3%	u
O=C(Nc1ccc(N2CCN(C(=O)c3ccccc3)CC2)cc1)c1cc2ccccc2o1	-8%	-9%	u	-1%	14µM*
Cc1cc(C)n2nc(CNC(=O)c3ccc(Cl)cc3)nc2n1	x	-1%	-2%[46.1 µM]	x	1%[46.1 µM]
CCCNC1=C(C)C(=O)C2=C(C1=O)C(COC(N)=O)[C@]1(OC)C3NC3CN21 (stereo not given in full)	2%	-5%	6.3µM*	-20%	u
COc1ccc2c(c1)nc(N)n2Cc1ccccc1	2%	0%	u	-2%	-11%
SMILES	AmpC inh no detg	AmpC detergent	Marburg entry inh	AMA1 RON2 block	Lassa entry inh
Cc1cc(C=C2C(=O)c3ccccc3C2=O)c(C)n1-c1ccccc1	-33%	-4%	6.5µM*	-5%	u
COc1cc(NS(=O)(=O)c2ccc(NC(=S)NC(=O)C3CCCC3)cc2)nc(OC)n1	16µM*	-1%	-2%	-5%	5%
Cc1ccc2c(C)c(C(=O)N(Cc3ccc(N(C)C)cc3)Cc3ccco3)oc2c1C	x	20%	-2%[46.1 µM]	x	u
CCOC(=O)CN1C(=O)NC(c2cccc(C(F)(F)F)c2)C(C(=O)OC)=C1C (stereo not given)	x	x	-11%[14.2 µM]	x	x
Cc1cc2nc(-c3ccc(SCc4ccc(C(=O)O)cc4)nc3)[nH]c2cc1C	-26%	-4%	5.6µM*	17%	u
CC=C[C@@H]1Oc2ccc(OC)cc2N2C(=O)[C@H](C)[C@@H](OCOC)[C@H]12	x	x	-23%[14.2 µM]	x	x
CC(=O)NS(=O)(=O)c1ccc(NC(=O)C(Sc2ccccc2)c2ccccc2)cc1 (stereo not given)	-23%	-3%	11%	0%	-2%
COc1ccc(CCCC(=O)NCc2ccccc2)cc1C	-6%	-12%	-26%	27%	8.2µM*
CC(C(=O)c1ccc(-c2ccccc2)cc1)[n+]1cccc(C(N)=O)c1 (stereo not given)	13%	-3%	12%	-7%	u
Cc1ccn2c(Nc3ccccc3C)c(-c3ccccn3)nc2c1	85%	22%	u	-54%	u
C=C(C#CCCO)CCN1C=C(C(=O)OCC)C(c2ccccc2)NC1=O (stereo not given)	x	x	2%[14.2 µM]	x	u
COc1cccc(CNC(=O)c2cnc(N3CCCC3)nc2C)c1	x	-7%	x	x	-2%[46.1 µM]
Cc1ccc(NC(=O)c2cc(S(=O)(=O)N3CCCCC3)cs2)cc1	-42%	3%	-29%	2%	21µM*
Cc1ccc(C(=O)Nc2ccccc2C(=O)OCc2cc(=O)n3nc(C4CC4)sc3n2)cc1	x	14%	x	x	4%[46.1 µM]
COc1ccc(/C=C2\SC(=O)N(CCCC(=O)Nc3cc(Cl)ccc3C(=O)O)C2=O)cc1	-21%	x	1.3µM*	15%	0.4µM*
CCOC(=O)c1ccc(NC(=O)C2CCN(S(=O)(=O)Cc3ccccc3)CC2)cc1	x	5%	7%[46.1 µM]	x	-6%[46.1 µM]
O=C1c2cccc3c([N+](=O)[O-])ccc(c23)C(=O)N1CCc1ccccn1	-19%	3%	2%[46.1 µM]	-3%	15%[46.1 µM]
CC1CCN(CCCNC(=O)c2ccc(CSCc3cccc(Cl)c3)o2)CC1	55%	u	12µM*	-14%	-18%
CCOC(=O)c1ccc(NC(=O)Cc2ccc(-n3c(CC)nc4cccnc43)cc2)cc1	x	5%	x	x	2%[46.1 µM]
CC(=O)c1ccc(NC(=O)C2CCN(S(=O)(=O)c3cccc4cccnc34)CC2)cc1	-22%	u	2%	-7%	-1%
Cc1ccc2nc(-c3ccccn3)[nH]c2c1	-7%	u	u	17%	6.3µM*
CC(C)Cc1nc(N2CCN(C(=O)c3ccccc3)CC2)c(C#N)c2c1CCC2	1%	0%	u	4%	6.5µM*
COc1ccc(N(CC(=O)NCCc2ccccc2)S(=O)(=O)c2ccc(OC)c(OC)c2)cc1	x	10%	x	x	6.3µM*
Cc1cc(/C=C(\C#N)C(=O)Nc2ccc(Cl)cc2)c(C)n1-c1ccc(N2CCOCC2)c([N+](=O)[O-])c1	7.9µM*	-4%	-19%	0%	u
COC(=O)c1ccc(CCc2cc(O)c(Br)cc2O)cc1	x	x	5%	u	-22%

Screening data from PubChem BioAssay.
